The values that follow come from PubChem BioAssay (NCATS).

The structures appear in SMILES notation. Where “and” joins values, the source holds several entries; their conditions need not be identical. Identical values can stand only once. Records with an inconclusive call do not appear. Calls of active or inactive are those of the source. Unless noted, calls follow the shape of the dose curve; as a rule, active = well fitted curve in the direction sought with a large enough effect; inconclusive = small, poorly fitted or top-dose-only effect, or another doubt; inactive = no such curve, though single readings can be large; an effect the other way counts as inactive or inconclusive.

A short description of assay [1]: qHTS profiling of the MIPE4 collection as inhibitors of Plasmodium falciparum (3D7) proliferation (AID 743344; call rule not given here;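 also: scaled between DMSO vehicle wells and 0.29 µM artemisinin as full inhibition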). The conditions noted are these: P. falciparum 3D7 in erythrocytes, SYBR Green DNA fluorescence, 72 h; at 28.5 µM unless noted. Summed up: (§1)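 Erythrocytes infected with P. falciparum (0.3% parasitemia, 2.5% hematocrit) incubated with compounds 72 h at 37 C, 5% CO2. Lysis with saponin/Triton buffer containing SYBR Green I, overnight at room temperature in the dark; DNA fluorescence (485/535 nm) normalised to 0.29 uM artemisinin and DMSO.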

Assay [2] in a line: qHTS profiling of the MIPE4 collection as inhibitors of Plasmodium falciparum (DD2) proliferation (AID 743345; call rule not given here). The note with it: P. falciparum Dd2 in erythrocytes, SYBR Green DNA, 72 h; at 28.5 µM unless noted. Summed up:
as §1
Background: Quantitative high-throughput screening tests each substance at several concentrations.

A short description of assay [3]: qHTS profiling of the MIPE4 collection as inhibitors of Plasmodium falciparum (HB3) proliferation (AID 743347; call rule not given here;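 also: plate controls were DMSO vehicle wells for no effect and artemisinin wells for full effect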). The note with it: P. falciparum HB3 in erythrocytes, SYBR Green DNA, 72 h; at 28.5 µM unless noted. Put shortly:
as §1

A short description of assay [4]: qHTS for Inhibitors of the Functional Ribonucleoprotein Complex (vRNP) of Lassa (LASV) Arenavirus: LASV Primary Screen - GLuc reporter signal (AID 1347082; calls by dose curve; tested in HEK293 reporter line; also: % is scaled to controls: 0 for no effect and ±100 for the full control effect; nearly all actives have a fitted effect of over 60% in size).
The nature of assay [5]: qHTS for Inhibitors of the Functional Ribonucleoprotein Complex (vRNP) of Lassa (LASV) Arenavirus: Viability assay - alamar blue signal for LASV Primary Screen (AID 1347083; calls by dose curve; tested in HEK293 reporter line; also: nearly all actives have a fitted effect of over 80% in size; also: potency is read from the fitted curve at half-maximal effect).
The nature of assay [6]: qHTS for Inhibitors of the Functional Ribonucleoprotein Complex (vRNP) of Lymphocytic Choriomeningitis Arenaviruses (LCMV): Viability assay - alamar blue signal for LCMV Primary Screen (AID 1347085; calls by dose curve; tested in HEK293 reporter line; also: nearly all actives have a fitted effect of over 80% in size; also: potency is read from the fitted curve at half-maximal effect).
The target of assay [7] is Nucleoprotein (Lymphocytic choriomeningitis virus (strain Armstrong)) (UniProt P09992). The experiment in a line: qHTS for Inhibitors of the Functional Ribonucleoprotein Complex (vRNP) of Lymphocytic Choriomeningitis Arenaviruses (LCMV): LCMV Primary Screen - GLuc reporter signal (AID 1347086; calls by dose curve; also: % is scaled to controls: 0 for no effect and ±100 for the full control effect; nearly all actives have a fitted effect of over 70% in size).
Assay [8] in a line: Primary qHTS for Huh7 cytotoxicity: counterscreen for inhibitors of MERS-S pseudotyped particle cell entry (AID 1479147; calls by dose curve; also: % is scaled to controls: 0 for no effect and ±100 for the full control effect). The note with it: outcome: dose series up to 57.1 µM unless noted.
Assay [9] can be described thus: Primary qHTS for inhibitors of MERS-S pseudo-typed particle cell entry (AID 1479149; calls by dose curve; also: nearly all actives have a fitted effect of over 60% in size).
Assay [10] can be described thus: Primary qHTS for Vero E6 cytotoxicity: counterscreen for inhibitors of SARS-S pseudo-typed particle cell entry (AID 1479150; calls by dose curve). The note with it: outcome: dose series up to 57.1 µM unless noted.
Assay [11] in a line: Cytotoxicity counterscreen for inhibitors of SARS-CoV-2 cell entry (AID 1645845; calls by dose curve; also: nearly all actives have a fitted effect of over 50% in size). Summed up: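 HEK293-ACE2 cells (Expi293F stably expressing human ACE2) seeded overnight, then compound for 1 h plus 48 h at 37C. Viability as ATP content by luminescence; normalized to wells with cells and media-only wells.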
On the technique in general: Counterscreens check selectivity or assay interference.

A short description of assay [12]: Primary qHTS to identify inhibitors of SARS-CoV-2 cell entry (AID 1645846; calls by dose curve; also: nearly all actives have a fitted effect of over 45% in size). The conditions noted are these: activity change, negative = inhibition: at 57.1 µM (top of the series) unless noted. Put shortly: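 Entry measured by luciferase signal 48 h after adding SARS-CoV-2-S pseudotyped MLV particles to HEK293-ACE2 cells preincubated 1 h with compounds. Normalisation: bald particles and spike particles.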

Assay [13] concerns the target Cytochrome P450 3A4 (Homo sapiens) (UniProt P08684). The experiment in a line: qHTS Assay for Inhibitors and Substrates of Cytochrome P450 3A4 (AID 884). Also: potency is read from the fitted curve at half-maximal effect; nearly all actives have a fitted effect of over 50% in size. Put shortly: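 20 nM human CYP3A4 with 25 uM Luciferin-PPXE (at KM) in 200 mM KPO4, preincubated 10 min with compound; NADPH regeneration started a 60 min RT reaction. Luciferin detected by luminescence, normalized to 57 uM ketoconazole as full inhibition.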

For assay [14] the target is unchanged. Nature of the assay: qHTS Assay for Activators of Cytochrome P450 3A4 (AID 885). Also: nearly all actives have a fitted effect of over 65% in size. Put shortly: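 Human CYP3A4 (20 nM) with Luciferin-PPXE at 25 uM (its KM) in 200 mM KPO4; 10 min compound preincubation, then NADPH regeneration and 60 min reaction at RT. Luciferin read by luminescence; normalized to 57 uM ketoconazole full inhibition.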
For assay [15], the target named is Alpha-galactosidase (Coffea arabica) (UniProt Q42656). The experiment in a line: Counterscreen for Glucocerebrosidase Inhibitors: qHTS Assay for Coffee Bean alpha-Galactosidase at pH 4.5 (AID 957).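 Also: plate controls were enzyme alone for no effect and no enzyme for full effect.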 Summed up: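 Green coffee bean enzyme (2 nM final) was incubated with compounds (0.7 nM to 77 uM) and 4-methylumbelliferyl alpha-D-galactopyranoside (80 uM final) in 50 mM citric acid, 0.005% Tween-20, pH 4.5, 20 min at room temperature; AC50 from Hill fits.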

Assay [16] shares this target. Nature of the assay: Counterscreen for Glucocerebrosidase Inhibitors: qHTS Assay for Coffee Bean alpha-Galactosidase at pH 5.9 (AID 998).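 Also: plate controls were uninhibited enzyme for no effect and no-enzyme basal signal for full effect.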 Summed up: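 Green coffee bean enzyme (2 nM) with 4-methylumbelliferyl alpha-D-galactopyranoside (80 uM) in 50 mM citric acid, 0.005% Tween-20, pH 5.9, 20 min at room temperature; compounds 0.7 nM–77 uM. Stopped at pH 10, fluorescence Ex365/Em440; Hill-fit AC50.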

The target of assay [17] is Glucocorticoid receptor (Homo sapiens) (UniProt P04150). The experiment in a line: GR-GFP Redistribution (AID 450;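 active = compounds whose dose series gives a full or clear partial fitted curve of increased nuclear translocation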; also: potency is read from the fitted curve at half-maximal effect). The conditions noted are these: U2OS GR-GFP nuclear translocation, laser cytometry, 2 h.
For assay [18] the target is unchanged. The experiment in a line: GR-EFC Redistribution (AID 451; calls by dose curve; also: potency is read from the fitted curve at half-maximal effect). The note with it: CHO-K1 GR-EFC translocation, beta-gal luminescence, 2 h. Put shortly:
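CHO-K1 cells expressing nuclear EA and GR-ED fragments of b-gal; compounds titrated up to 46 uM final, 2 h at 37 C. GR nuclear translocation read as complemented b-gal luminescence after 1 h RT detection.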

The target in assay [19] is Mitogen-activated protein kinase 10 (Mus musculus) (UniProt Q61831). The experiment in a line: JNK3 AlphaScreen Assay (AID 530; active = well fitted curve in either direction with a large enough effect, not every such curve was filed as active;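 also: kinase came from lysate of stimulated human HepG2 cells; signal reports phosphorylation of biotinylated GST-cJun 1-79 at Ser73 with 10 µM ATP; % is scaled to controls: 0 for no effect and ±100 for the full control effect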). Put shortly: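 qHTS format: compounds tested as titrations against IL-1beta/TNF-alpha-activated HepG2 lysate JNK3 with biotin-GST-cJun substrate and 10 uM ATP at room temperature. Loss of anti-phospho-cJun AlphaScreen signal indicates inhibition.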
(In general: Alpha assays give light when donor and acceptor beads are brought close together.)

Assay [20] addresses 3',5'-cyclic-AMP phosphodiesterase 4B (Homo sapiens) (UniProt Q07343). The experiment in a line: qHTS Assay for Inhibitors of PDE-IV (AID 607; active = well fitted activation curve with a large enough effect in the main read-out, with a control signal flat, not every such curve was filed as active; also: % of control where 0% means no effect). Summed up:
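HEK293 ACTOne cells with CNG channel (1000/well), endogenous PDE4; membrane potential dye, compounds up to 22.9 uM final. Fluorescence Ex 535/Em 590; RO 20-1724 (100 uM final) as reference.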

Assay [21] addresses Cytochrome P450 2C9 (Homo sapiens) (UniProt P11712). The experiment in a line: qHTS Assay for Inhibitors and Substrates of Cytochrome P450 2C9 (AID 883). Also: % is scaled to controls: 0 for no effect and ±100 for the full control effect; nearly all actives have a fitted effect of over 60% in size. Put shortly: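 Signal: luciferase luminescence reporting luciferin produced by CYP2C9. Conditions: 10nM enzyme, Luciferin-H 100uM at KM, 25mM KPO4, 37C, 60 min NADPH-driven reaction. Reference: 57uM sulphaphenazole as 100% inhibition.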

In assay [22] the target is Cytochrome P450 2D6 (Homo sapiens) (UniProt P10635). Nature of the assay: qHTS Assay for Inhibitors and Substrates of Cytochrome P450 2D6 (AID 891).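 Also: luciferin methyl ether substrate demethylated by CYP2D6 with NADPH regeneration; % is scaled to controls: 0 for no effect and ±100 for the full control effect; nearly all actives have a fitted effect of over 60% in size.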 Summed up: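 Human CYP2D6 (5 nM) with 30 uM Luciferin-ME EGE (at Km) in 100 mM KPO4, compound preincubated 10 min, then NADPH regeneration system for 60 min at room temperature. Luciferin read by luminescence; normalized to 1.43 uM quinidine.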

The target in assay [23] is Cytochrome P450 2C19 (Homo sapiens) (UniProt P33261). The experiment in a line: qHTS Assay for Inhibitors and Substrates of Cytochrome P450 2C19 (AID 899). Summed up:
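Signal comes from luciferase acting on luciferin released by CYP2C19-mediated hydroxylation of Luciferin-H EGE, 10uM (KM). Assay mix: 5nM enzyme, 50mM KPO4; 60 min at 37C with NADPH regeneration. Data normalized against 57uM ketoconazole.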

Assay [24] is described as follows: Confirmation and Secondary Assay for Modulators of Hemoglobin Beta Chain Splicing at IVS2 705 locus (AID 930).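 Also: HeLa cells stably expressing the EGFP-705 splicing reporter; GFP fluorescence per well restored by corrected splicing of the IVS2-705 intron in EGFP; % of control where 0% means no effect.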 Put shortly: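 Secondary splice-site specificity test uses HeLa expressing CMV-driven EGFP interrupted by IVS2-705; cells were treated 2 days at 37C with 500 nM antisense PNA as positive control.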
Assay [25] deals with DNA dC->dU-editing enzyme APOBEC-3G (Homo sapiens) (UniProt Q9HC16). Nature of the assay: qHTS for inhibitors of Vif-A3G interactions: Validation (AID 588379). Also: 0% is about no effect. Put shortly:
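HeLa cells stably expressing Vif and A3G-eYFP, 700 cells/well, incubated overnight at 37 deg C, then exposed to compound overnight at 37 deg C. Inhibition of Vif-mediated degradation read as increased yellow fluorescence (Ex 488/Em 500-530) by laser-scanning cytometry.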

Assay [26] concerns Zika virus NS2B-NS3 protease. The experiment in a line: Primary screen GU AMC qHTS for Zika virus inhibitors (AID 1347154).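 Also: 0% = no-inhibitor control and -100% = no-enzyme control; nearly all actives have a fitted effect of over 70% in size.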 Put shortly:
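Unlinked Zika NS2B hydrophilic domain–NS3 protease complex at 25 nM in 10 mM Tris-HCl pH 8.0, 0.01% Tween 20, with an AMC peptide substrate. Fluorescence change (340/450 nm) over 15 min at room temperature, normalized to controls, fitted to 4-parameter Hill.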

Assay [27] can be described thus: Primary qHTS for small molecule stabilizers of the endoplasmic reticulum resident proteome: Secreted ER Calcium Modulated Protein (SERCaMP) assay (AID 1508630). Also: % is scaled to controls: 0 for no effect and ±100 for the full control effect. Summed up: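 GLuc-SERCaMP-expressing SH-SY5Y cells, pretreated 16 h with compound, are challenged with thapsigargin to empty ER calcium stores; after 4 h, coelenterazine is added directly to the medium and luminescence is imaged.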

The nature of assay [28]: Primary qHTS for inhibitors of SARS-S pseudo-typed particle cell entry (AID 1479145; calls by dose curve; also: % is scaled to controls: 0 for no effect and ±100 for the full control effect; nearly all actives have a fitted effect of over 45% in size).
The target in assay [29] is Nuclear receptor subfamily 1 group I member 3 (Homo sapiens) (UniProt Q14994). Nature of the assay: Primary qHTS for antagonist of constitutive androstane receptor (CAR) against the NCATS DSHEA and TCM libraries (AID 1794836).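 Also: HepG2 cells stably expressing hCAR with CYP2B6 luciferase reporter stimulated by CITCO.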 Put shortly: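 HepG2-CYP2B6-hCAR cells, attached 5 h, given compounds plus CITCO agonist […], incubated 24 h at 37 C. Luciferase luminescence read, multiplexed with CellTiter-Fluor viability (Ex/Em 405/540 nm).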

Assay [30] in a line: KB-8-5-11 P-gp reporter qHTS against the NCATS DSHEA and TCM libraries (AID 1919977). Also: 0% is about no effect. Put shortly:
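CellTiter-Glo luminescence measured viability after ~72 h exposure (37C, 5% CO2) of KB-8-5-11 cervical adenocarcinoma cells overexpressing P-gp. Colchicine was omitted during assay. Substances were tested as titrations.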

Chain of Nucleoprotein (Lymphocytic choriomeningitis virus (strain Armstrong)) (P09992 whole entry, looked up): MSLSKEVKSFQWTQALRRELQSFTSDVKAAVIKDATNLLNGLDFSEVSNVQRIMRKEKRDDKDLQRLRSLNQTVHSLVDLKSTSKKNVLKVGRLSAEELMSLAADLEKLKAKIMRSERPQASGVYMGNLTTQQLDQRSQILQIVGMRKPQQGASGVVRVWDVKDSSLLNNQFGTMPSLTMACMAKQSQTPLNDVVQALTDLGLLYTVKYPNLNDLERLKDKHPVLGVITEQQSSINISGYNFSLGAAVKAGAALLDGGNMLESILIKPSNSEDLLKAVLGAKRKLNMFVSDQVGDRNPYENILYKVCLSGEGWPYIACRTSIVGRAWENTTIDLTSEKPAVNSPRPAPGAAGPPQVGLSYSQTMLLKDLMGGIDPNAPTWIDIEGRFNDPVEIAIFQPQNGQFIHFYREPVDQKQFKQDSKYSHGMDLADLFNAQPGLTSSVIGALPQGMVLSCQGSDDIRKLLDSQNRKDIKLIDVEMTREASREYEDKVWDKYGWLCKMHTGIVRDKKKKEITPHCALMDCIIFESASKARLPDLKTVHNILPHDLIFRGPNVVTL
Chain of Cytochrome P450 3A4 (Homo sapiens) (P08684 whole entry, looked up): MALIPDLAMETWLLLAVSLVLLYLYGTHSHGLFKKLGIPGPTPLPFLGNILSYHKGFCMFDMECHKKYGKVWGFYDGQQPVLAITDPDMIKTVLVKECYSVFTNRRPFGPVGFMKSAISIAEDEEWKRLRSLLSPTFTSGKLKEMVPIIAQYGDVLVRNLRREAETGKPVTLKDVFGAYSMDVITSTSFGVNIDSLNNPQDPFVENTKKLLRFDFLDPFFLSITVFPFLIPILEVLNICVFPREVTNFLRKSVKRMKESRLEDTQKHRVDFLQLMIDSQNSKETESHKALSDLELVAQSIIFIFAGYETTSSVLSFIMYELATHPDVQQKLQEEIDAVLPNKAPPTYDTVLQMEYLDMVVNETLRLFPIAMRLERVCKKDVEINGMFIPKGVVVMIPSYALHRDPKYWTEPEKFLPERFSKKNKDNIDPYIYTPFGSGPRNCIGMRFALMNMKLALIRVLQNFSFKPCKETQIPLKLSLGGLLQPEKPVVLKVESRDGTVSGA
Chain of Alpha-galactosidase (Coffea arabica) (Q42656 whole entry, looked up): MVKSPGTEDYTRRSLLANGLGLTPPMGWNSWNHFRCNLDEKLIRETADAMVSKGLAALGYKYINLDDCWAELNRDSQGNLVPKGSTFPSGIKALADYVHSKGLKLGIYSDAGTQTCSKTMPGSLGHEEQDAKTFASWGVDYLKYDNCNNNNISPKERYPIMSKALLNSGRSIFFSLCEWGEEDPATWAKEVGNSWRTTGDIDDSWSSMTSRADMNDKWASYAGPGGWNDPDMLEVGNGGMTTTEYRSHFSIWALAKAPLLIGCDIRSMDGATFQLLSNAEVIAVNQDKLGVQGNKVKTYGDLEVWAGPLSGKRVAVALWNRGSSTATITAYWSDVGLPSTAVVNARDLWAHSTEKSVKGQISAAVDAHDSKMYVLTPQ
Chain of Glucocorticoid receptor (Homo sapiens) (P04150 whole entry, looked up): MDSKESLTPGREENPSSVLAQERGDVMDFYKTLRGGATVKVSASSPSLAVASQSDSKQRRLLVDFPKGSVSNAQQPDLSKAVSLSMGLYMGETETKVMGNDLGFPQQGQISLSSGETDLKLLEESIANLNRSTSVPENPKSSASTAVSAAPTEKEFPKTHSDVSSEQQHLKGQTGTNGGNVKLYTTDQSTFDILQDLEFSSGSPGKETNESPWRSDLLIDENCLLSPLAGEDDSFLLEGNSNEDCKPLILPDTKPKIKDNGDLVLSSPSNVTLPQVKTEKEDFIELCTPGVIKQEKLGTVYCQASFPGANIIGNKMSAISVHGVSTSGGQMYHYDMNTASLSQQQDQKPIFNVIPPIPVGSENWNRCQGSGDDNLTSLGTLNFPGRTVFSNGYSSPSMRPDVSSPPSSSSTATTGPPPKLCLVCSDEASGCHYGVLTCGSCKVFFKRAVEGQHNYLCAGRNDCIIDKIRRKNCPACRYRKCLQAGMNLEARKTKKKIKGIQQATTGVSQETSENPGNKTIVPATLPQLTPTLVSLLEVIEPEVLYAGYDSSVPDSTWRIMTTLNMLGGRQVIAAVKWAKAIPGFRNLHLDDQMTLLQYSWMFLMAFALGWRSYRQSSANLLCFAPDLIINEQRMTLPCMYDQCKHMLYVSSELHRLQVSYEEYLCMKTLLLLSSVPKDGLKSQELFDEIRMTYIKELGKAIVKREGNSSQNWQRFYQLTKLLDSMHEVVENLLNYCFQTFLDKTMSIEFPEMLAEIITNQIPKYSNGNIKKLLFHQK
Chain of Cytochrome P450 2D6 (Homo sapiens) (P10635 whole entry, looked up): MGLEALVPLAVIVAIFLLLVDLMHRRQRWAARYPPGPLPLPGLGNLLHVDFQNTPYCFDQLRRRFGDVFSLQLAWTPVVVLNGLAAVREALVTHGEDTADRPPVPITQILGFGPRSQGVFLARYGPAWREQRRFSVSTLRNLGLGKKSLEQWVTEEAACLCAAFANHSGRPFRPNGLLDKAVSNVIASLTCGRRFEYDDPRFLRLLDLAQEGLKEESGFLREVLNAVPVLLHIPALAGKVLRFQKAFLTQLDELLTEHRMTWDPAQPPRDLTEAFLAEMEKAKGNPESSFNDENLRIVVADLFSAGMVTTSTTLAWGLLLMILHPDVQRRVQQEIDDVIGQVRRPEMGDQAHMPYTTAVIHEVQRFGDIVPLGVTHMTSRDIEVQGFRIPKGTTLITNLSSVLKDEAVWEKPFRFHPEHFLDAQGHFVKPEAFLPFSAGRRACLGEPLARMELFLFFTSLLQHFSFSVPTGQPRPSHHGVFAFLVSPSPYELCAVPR
Chain of DNA dC->dU-editing enzyme APOBEC-3G (Homo sapiens) (Q9HC16 whole entry, looked up): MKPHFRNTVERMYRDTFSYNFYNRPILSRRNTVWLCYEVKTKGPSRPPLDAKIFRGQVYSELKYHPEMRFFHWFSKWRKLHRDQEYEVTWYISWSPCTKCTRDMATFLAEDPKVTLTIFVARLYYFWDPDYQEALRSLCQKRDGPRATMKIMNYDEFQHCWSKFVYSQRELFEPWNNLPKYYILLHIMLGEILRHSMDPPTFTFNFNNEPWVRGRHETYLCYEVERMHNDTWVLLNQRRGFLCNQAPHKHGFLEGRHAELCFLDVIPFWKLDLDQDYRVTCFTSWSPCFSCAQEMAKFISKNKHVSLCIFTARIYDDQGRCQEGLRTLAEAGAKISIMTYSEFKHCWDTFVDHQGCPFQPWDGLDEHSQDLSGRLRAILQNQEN
Chain of Nuclear receptor subfamily 1 group I member 3 (Homo sapiens) (Q14994 whole entry, looked up): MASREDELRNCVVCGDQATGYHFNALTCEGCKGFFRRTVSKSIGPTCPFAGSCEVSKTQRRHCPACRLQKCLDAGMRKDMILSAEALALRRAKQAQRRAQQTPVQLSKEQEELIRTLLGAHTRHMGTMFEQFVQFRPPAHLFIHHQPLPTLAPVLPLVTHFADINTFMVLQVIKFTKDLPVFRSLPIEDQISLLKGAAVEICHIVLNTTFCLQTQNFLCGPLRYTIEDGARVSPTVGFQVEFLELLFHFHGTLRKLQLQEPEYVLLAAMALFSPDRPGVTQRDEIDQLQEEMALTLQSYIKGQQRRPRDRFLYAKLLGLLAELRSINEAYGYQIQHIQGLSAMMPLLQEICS
Chain of 3',5'-cyclic-AMP phosphodiesterase 4B (Homo sapiens) (Q07343 whole entry, looked up): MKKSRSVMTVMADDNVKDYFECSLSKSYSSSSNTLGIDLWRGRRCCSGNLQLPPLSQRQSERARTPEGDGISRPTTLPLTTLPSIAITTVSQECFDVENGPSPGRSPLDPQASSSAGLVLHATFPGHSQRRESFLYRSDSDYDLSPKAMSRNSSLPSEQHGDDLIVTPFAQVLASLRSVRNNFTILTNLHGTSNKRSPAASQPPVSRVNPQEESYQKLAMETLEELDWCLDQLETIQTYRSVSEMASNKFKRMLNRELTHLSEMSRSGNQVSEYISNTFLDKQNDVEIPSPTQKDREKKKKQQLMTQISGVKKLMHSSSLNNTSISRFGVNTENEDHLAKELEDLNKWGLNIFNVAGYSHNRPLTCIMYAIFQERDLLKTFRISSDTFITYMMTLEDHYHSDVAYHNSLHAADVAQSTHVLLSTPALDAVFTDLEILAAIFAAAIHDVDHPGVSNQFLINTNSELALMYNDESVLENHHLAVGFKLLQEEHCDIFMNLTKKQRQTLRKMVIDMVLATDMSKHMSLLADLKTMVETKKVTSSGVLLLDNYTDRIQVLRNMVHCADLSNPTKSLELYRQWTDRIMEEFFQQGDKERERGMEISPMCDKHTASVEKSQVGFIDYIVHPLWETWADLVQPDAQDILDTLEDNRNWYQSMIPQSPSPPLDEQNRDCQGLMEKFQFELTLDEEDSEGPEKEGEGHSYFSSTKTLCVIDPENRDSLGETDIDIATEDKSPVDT
Chain of Cytochrome P450 2C9 (Homo sapiens) (P11712 whole entry, looked up): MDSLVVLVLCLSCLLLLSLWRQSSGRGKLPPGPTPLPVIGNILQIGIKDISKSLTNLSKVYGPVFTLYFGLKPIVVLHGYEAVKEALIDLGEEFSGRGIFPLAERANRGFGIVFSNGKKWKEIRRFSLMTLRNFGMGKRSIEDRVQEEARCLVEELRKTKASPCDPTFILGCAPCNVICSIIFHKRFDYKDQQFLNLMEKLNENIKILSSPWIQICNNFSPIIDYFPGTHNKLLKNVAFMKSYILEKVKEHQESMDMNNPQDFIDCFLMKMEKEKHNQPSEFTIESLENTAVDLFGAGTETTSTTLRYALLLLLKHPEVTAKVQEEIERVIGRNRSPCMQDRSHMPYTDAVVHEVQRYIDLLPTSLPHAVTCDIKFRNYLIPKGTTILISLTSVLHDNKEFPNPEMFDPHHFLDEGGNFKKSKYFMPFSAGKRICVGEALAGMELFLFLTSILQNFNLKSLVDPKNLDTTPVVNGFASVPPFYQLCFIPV

For `C=C1C[C@@]2(O)O[C@@]3(C[C@H]2C(C)C)[C@H](C)CC[C@H]13`, the parasite growth, % of DMSO control in assay [1] was found to be 70.7%. Also, in assay [2], the parasite growth remaining, % of DMSO control (lower = more inhibition) was found to be 75.7%. The compound also yielded a growth, % of control in [3] of 68.4%. Besides, the Potency result in [4], in assay [5], in assay [6] and in assay [7] was “inactive” each time.
`CS(=O)(=O)c1ccc(C2=C(c3ccccc3)C(=O)OC2)cc1`: the Potency entry in assay [4], in [5], in assay [9] and in assay [11] was “inactive” throughout. In addition, the Potency in assay [6] was 27.3 µM (active). In addition, the compound was called inactive in [8] and in assay [10]. For the same compound, the activity change, negative = inhibition in assay [12] is -28.2% and -25.4%.
As to `COc1ccc2ccc(=O)oc2c1CC=C(C)C`, the Potency in assay [13] was 15.8 µM (active). For the same compound, the Potency result in assay [14], in [4], in assay [5], in assay [6] and in assay [7] was “inactive” in each case.
`COc1cc(C[C@@H](CO)[C@H](CO)Cc2ccc(O)c(OC)c2)ccc1O`: the Potency entry in [4] and in assay [12] was “inactive” each time. Further, the Potency in [5] was 1.72 µM (active); in assay [6] it was 2.73 µM (active).
In the case of `CN(C)S(=O)(=O)c1ccc2c(c1)C(=Cc1cc3c([nH]1)CCCC3)C(=O)N2`, the Potency entry in assay [4] and in assay [11] was “inactive” in each case. Also, the Potency in [5] was 10.9 µM (active); in [6] it was 2.73 µM (active).
As to `CC(C)Cc1ccc([C@H](C)C(=O)O)cc1`, the compound was classed as inactive in [15] and in assay [16]. In addition, the Potency entry in assay [4], in [5], in [6] and in assay [7] was “inactive” throughout.
As to `O=Nc1c(-c2c(O)[nH]c3cc(Br)ccc23)[nH]c2ccccc12`, in [15], the compound was called inactive. The Potency entry in assay [4], in assay [6] and in [7] was “inactive” each time. Also, in assay [5], the Potency is 15.8 µM (active).
On to `COc1cccc2c1cc([N+](=O)[O-])c1c(C(=O)O)cc3c(c12)OCO3`, for which the Potency in assay [17] and in [18] was > 46 µM (inactive) throughout. Also, the result in [19] and in [24] was inactive. Further, the Potency entry in assay [20], in [21], in assay [14], in [22], in assay [23] and in assay [25] was “inactive” throughout. The Potency result in [26] and in assay [27] was “inactive” in each case.
Consider `Cc1ncc(C[n+]2csc(CCO)c2C)c(N)n1`, for which the Potency result in assay [28] and in [29] was “inactive” throughout. For the same compound, the result in [30] was inactive.
